22 molecules from PubChem BioAssay (Tox21) can be followed below.

Values without a mark were called inactive. Inconclusive results are not listed. Activity calls are given as the source filed them. Calls come from the whole dose curve; as a rule, active = well fitted curve in the direction sought with a large enough effect in the repeat runs; inconclusive = weak or mixed curves; inactive = no such curve, though single readings can be large; an effect the other way counts as inactive or inconclusive.

A short description of assay [1]: Human pregnane X receptor (PXR) small molecule agonists, qHTS cell viability counter screen (AID 1346977). Note: nearly all actives have a fitted effect of over 50% in size. Note: potency is the fitted concentration of half-maximal effect. In a few lines: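 Readout is CellTiter-Fluor fluorescence from PXR-Luc HepG2 cells. Plated cells rested 5hr, then were treated with compounds for 24hr at 37C and 5% CO2, with reagent present during the last hour.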
The nature of assay [2]: Caspase-3/7 induction in HepG2 cells by small molecules, qHTS assay (AID 1346978). Note: nearly all actives have a fitted effect of over 15% in size. Put shortly: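 Wild-type HepG2 cells, 2,000/well, settled 5 hr at 37 C and 5% CO2, then compound-treated for 17 hr; caspase-3/7 activity read by luminescent Caspase-Glo 3/7 after 30 min at room temperature.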
Assay [3] in a line: Caspase-3/7 induction in CHO-K1 cells by small molecules, qHTS cell viability counter screen (AID 1346979). Note: nearly all actives have a fitted effect of over 35% in size. Note: potency is the fitted concentration of half-maximal effect. In a few lines: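 To flag cytotoxic compounds, treated CHO-K1 wild-type cells were given CellTiter-Fluor at 16hr and read fluorescently after 1hr at 37C; the caspase-3/7 luminescence was measured in these same wells.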
Assay [4] in a line: Caspase-3/7 induction in CHO-K1 cells by small molecules, qHTS assay (AID 1346980). Note: nearly all actives have a fitted effect of over 15% in size. Put shortly:
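Wild-type CHO-K1 cells exposed to compounds for 17hr at 37 C, 5% CO2. Caspase-3/7 activity then measured by Caspase-Glo 3/7 luminescence after 30min at room temperature.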

Assay [5] is described as follows: Caspase-3/7 induction in HepG2 cells by small molecules, qHTS cell viability counter screen (AID 1346981). For activity change, negative = cytotoxicity: series mostly up to about 92 µM. Note: nearly all actives have a fitted effect of over 30% in size. Note: potency is the fitted concentration of half-maximal effect. In a few lines:
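Steps: seed 2,000 HepG2 cells per well; incubate 5 hr at 37 C; pin-add compounds in DMSO; incubate 16 hr; add CellTiter-Fluor; after 1 hr at 37 C and 5% CO2, read fluorescence.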

For assay [6], the target named is Nuclear receptor subfamily 1 group I member 2 (Homo sapiens) (UniProt O75469). As to the kind of experiment: Human pregnane X receptor (PXR) small molecule agonists, qHTS assay (AID 1346982). Note: nearly all actives have a fitted effect of over 35% in size. Note: potency is the fitted concentration of half-maximal effect. In a few lines:
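Agonist mode qHTS: PXR-Luc HepG2 cells plated 5 hr before DMSO-dissolved compounds were pinned in, cultured 24 hr at 37 C, 5% CO2; ONE-Glo luminescence readout.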

Assay [7] deals with Cytochrome P450 2D6 (Homo sapiens) (UniProt P10635). As to the kind of experiment: Cytochrome P450 Family 2 Subfamily D Member 6 (CYP2D6) small molecule antagonists: luciferase reporter qHTS assay (AID 1671196). For activity change, negative = inhibition: series mostly up to about 120 µM. Note: nearly all actives have a fitted effect of over 50% in size. Note: potency is the fitted concentration of half-maximal effect. Put shortly: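 P450-Glo format: CYP2D6 converts a proluciferin substrate to luciferin in an NADPH-driven reaction lasting 1 h at room temperature. Light output, proportional to CYP2D6 activity, reflects interference by test chemicals.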
Sequence of Cytochrome P450 2D6 (Homo sapiens) (P10635 whole entry, looked up): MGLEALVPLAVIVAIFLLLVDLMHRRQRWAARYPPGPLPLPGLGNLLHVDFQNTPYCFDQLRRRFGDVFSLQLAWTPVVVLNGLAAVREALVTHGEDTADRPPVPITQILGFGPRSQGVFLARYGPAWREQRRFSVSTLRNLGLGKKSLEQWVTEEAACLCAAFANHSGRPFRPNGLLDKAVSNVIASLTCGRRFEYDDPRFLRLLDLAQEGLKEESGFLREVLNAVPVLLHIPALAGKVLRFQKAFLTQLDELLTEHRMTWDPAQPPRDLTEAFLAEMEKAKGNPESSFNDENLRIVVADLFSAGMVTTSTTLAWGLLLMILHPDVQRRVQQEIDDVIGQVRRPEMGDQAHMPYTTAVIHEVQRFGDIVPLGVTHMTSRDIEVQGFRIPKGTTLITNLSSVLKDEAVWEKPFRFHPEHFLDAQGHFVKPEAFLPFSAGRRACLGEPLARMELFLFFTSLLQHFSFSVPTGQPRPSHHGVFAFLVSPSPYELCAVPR

The target of assay [8] is Cytochrome P450 2C9 (Homo sapiens) (UniProt P11712). As to the kind of experiment: Cytochrome P450 Family 2 Subfamily C Member 9 (CYP2C9) small molecule antagonists: luciferase reporter qHTS assay (AID 1671198). For activity change, negative = inhibition: series mostly up to about 120 µM. Note: nearly all actives have a fitted effect of over 50% in size. Note: potency is the fitted concentration of half-maximal effect. In a few lines:
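P450-Glo proluciferin substrate with CYP2C9 enzyme; 10 min RT preincubation, then NADPH regeneration 1 h at 37C; luciferin detection reagent 20 min RT, luminescence in relative luminescence units.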

In assay [9] the target is Voltage-gated inwardly rectifying potassium channel KCNH2 (Homo sapiens) (UniProt Q12809). Nature of the assay: Human Ether-a-go-go-Related Gene (hERG) channel small molecule antagonists: fluorescence cell-based qHTS assay (AID 1671200).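 Note: hERG-expressing U2OS cells given a thallium stimulus after FluxOR II dye loading; series mostly up to about 77 µM; nearly all actives have a fitted effect of over 50% in size.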 Put shortly: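 Measured: Tl+ flux via fluorescence (480/540 nm) in hERG-expressing U2OS cells after 1 h dye loading at room temperature.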
Sequence of Voltage-gated inwardly rectifying potassium channel KCNH2 (Homo sapiens) (Q12809 whole entry, looked up): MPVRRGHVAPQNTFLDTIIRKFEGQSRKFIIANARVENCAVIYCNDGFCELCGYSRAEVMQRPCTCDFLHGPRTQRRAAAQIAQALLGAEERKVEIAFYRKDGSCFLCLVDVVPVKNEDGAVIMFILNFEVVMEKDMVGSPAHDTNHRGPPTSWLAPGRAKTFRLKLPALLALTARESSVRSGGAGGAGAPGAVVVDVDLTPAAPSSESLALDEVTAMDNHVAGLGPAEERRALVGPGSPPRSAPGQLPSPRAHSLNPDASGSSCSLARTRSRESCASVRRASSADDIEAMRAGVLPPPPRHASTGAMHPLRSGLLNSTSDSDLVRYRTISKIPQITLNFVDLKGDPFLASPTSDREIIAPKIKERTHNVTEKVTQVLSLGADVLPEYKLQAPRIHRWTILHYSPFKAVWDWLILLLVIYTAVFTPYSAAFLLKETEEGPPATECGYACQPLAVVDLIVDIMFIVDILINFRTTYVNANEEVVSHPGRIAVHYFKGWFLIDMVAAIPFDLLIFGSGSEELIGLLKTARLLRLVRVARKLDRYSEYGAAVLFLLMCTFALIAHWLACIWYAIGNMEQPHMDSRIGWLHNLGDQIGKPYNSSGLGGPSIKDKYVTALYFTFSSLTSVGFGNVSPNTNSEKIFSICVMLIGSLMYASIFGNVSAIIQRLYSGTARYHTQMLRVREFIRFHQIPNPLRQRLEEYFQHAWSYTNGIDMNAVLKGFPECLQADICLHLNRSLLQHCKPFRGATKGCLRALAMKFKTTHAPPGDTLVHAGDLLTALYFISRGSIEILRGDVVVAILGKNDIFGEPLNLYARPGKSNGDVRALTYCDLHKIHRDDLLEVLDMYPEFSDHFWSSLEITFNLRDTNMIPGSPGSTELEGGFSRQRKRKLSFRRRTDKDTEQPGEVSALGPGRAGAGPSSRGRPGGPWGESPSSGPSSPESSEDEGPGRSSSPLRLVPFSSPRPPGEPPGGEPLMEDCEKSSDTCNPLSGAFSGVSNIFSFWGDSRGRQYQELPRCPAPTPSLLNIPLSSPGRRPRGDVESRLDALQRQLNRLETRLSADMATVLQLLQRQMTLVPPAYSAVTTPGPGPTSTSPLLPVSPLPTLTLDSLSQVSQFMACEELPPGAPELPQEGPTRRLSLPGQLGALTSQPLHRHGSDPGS

The target in assay [10] is Cytochrome P450 3A4 (Homo sapiens) (UniProt P08684). As to the kind of experiment: Cytochrome P450 Family 3 Subfamily A Member 4 (CYP3A4) small molecule antagonists: luciferase reporter qHTS assay (AID 1671201). For activity change, negative = inhibition: series mostly up to about 120 µM. Note: nearly all actives have a fitted effect of over 50% in size. Note: potency is the fitted concentration of half-maximal effect. In a few lines:
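Setup: enzyme-substrate mix, compound pin transfer, 10 min RT. Reaction: NADPH regeneration solution, 1 h RT. Readout: detection reagent stops turnover, luminescence measured after 20 min, expressed in relative luminescence units.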

For assay [11], the target named is Cytochrome P450 2C19 (Homo sapiens) (UniProt P33261). As to the kind of experiment: Cytochrome P450 Family 2 Subfamily C Member 19 (CYP2C19) small molecule antagonists: luciferase reporter qHTS assay (AID 1671197). For activity change, negative = inhibition: series mostly up to about 120 µM. Note: nearly all actives have a fitted effect of over 65% in size. Note: potency is the fitted concentration of half-maximal effect. In a few lines:
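Inhibition of CYP2C19 was scored from loss of luminescence in a P450-Glo proluciferin substrate assay, NADPH-started and run 1 h at 37C, with ketoconazole as positive control.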

The target in assay [12] is Cytochrome P450 1A2 (Homo sapiens) (UniProt P05177). As to the kind of experiment: Cytochrome P450 Family 1 Subfamily A Member 2 (CYP1A2) small molecule antagonists: luciferase reporter qHTS assay (AID 1671199). For activity change, negative = inhibition: series mostly up to about 120 µM. Note: nearly all actives have a fitted effect of over 50% in size. Note: potency is the fitted concentration of half-maximal effect. In a few lines:
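Inhibition of CYP1A2 conversion of proluciferin to luciferin, detected by luminescence. Reaction run 1 h at room temperature with NADPH regeneration after brief compound preincubation.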

Assay [13] concerns the target Nuclear receptor subfamily 1 group I member 2 (Rattus norvegicus) (UniProt Q9R1A7). Nature of the assay: Rat pregnane X receptor (rPXR) activation by small molecules, qHTS assay (AID 1346983). Note: nearly all actives have a fitted effect of over 20% in size. To be noted: rPXR luciferase reporter cells, One-Glo luminescence, 24 h; max activation: stronger effect = higher value. In a few lines: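 Cell-based rPXR activation assay: rPXR cells, 2,000 per well, rested 5hr at 37 C, then exposed to compounds in DMSO for 24 hr at 37 C. Luciferase activity read by One-Glo luminescence after 30 min at room temperature.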
% is set by controls: 0 for no effect and ±100 for the full control effect.

Sequence of Cytochrome P450 2C19 (Homo sapiens) (P33261 whole entry, looked up): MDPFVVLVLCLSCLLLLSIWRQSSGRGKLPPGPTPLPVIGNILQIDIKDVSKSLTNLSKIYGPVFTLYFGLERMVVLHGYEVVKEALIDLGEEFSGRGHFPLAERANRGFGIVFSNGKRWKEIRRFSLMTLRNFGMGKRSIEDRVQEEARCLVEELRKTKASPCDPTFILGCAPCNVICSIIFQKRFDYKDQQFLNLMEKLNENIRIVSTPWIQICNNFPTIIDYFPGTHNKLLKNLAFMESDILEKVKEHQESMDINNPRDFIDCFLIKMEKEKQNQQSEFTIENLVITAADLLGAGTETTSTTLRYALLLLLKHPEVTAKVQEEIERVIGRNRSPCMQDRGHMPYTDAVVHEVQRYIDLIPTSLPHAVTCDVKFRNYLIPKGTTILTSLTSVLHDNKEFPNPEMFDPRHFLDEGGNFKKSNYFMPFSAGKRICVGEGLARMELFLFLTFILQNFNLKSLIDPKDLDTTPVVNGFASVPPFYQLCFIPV
Sequence of Cytochrome P450 1A2 (Homo sapiens) (P05177 whole entry, looked up): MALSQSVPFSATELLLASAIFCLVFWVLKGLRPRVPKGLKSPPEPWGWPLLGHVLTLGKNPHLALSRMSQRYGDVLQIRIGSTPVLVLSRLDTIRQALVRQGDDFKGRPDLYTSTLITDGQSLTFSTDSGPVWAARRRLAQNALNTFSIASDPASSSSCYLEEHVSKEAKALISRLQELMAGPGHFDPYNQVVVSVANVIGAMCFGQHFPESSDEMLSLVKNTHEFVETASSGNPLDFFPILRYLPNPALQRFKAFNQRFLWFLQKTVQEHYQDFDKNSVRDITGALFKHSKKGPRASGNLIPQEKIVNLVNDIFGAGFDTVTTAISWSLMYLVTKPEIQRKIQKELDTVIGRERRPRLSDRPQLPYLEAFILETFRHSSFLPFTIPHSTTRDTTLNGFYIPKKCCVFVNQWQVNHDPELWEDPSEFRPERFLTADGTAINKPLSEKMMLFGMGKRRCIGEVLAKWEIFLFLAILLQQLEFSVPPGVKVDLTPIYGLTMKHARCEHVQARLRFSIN
Sequence of Cytochrome P450 3A4 (Homo sapiens) (P08684 whole entry, looked up): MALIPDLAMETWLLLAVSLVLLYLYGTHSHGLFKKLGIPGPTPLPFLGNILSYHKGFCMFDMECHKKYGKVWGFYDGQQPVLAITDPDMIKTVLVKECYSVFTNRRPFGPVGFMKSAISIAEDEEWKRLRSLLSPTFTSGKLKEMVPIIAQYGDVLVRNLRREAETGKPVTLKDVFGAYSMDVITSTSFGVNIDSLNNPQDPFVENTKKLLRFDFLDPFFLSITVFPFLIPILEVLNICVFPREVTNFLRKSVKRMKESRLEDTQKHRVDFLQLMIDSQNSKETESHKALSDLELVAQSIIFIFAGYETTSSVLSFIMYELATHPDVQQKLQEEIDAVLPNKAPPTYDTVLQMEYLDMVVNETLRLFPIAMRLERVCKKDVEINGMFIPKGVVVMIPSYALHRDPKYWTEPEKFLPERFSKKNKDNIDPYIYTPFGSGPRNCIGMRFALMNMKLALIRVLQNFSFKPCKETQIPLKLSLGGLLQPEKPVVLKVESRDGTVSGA
Sequence of Cytochrome P450 2C9 (Homo sapiens) (P11712 whole entry, looked up): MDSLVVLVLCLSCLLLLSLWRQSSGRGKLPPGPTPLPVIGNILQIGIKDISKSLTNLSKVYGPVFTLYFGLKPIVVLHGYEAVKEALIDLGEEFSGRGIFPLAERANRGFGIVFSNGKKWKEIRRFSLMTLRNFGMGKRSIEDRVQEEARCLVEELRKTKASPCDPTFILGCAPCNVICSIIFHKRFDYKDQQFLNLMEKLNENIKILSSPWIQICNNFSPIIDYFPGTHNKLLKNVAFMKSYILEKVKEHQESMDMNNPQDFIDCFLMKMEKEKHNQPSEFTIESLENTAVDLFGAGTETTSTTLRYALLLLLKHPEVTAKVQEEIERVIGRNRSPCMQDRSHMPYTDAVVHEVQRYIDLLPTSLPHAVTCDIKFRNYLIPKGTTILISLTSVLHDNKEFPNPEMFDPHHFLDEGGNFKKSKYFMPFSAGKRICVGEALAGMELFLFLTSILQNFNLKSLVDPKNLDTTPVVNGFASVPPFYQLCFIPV
Sequence of Nuclear receptor subfamily 1 group I member 2 (Homo sapiens) (O75469 whole entry, looked up): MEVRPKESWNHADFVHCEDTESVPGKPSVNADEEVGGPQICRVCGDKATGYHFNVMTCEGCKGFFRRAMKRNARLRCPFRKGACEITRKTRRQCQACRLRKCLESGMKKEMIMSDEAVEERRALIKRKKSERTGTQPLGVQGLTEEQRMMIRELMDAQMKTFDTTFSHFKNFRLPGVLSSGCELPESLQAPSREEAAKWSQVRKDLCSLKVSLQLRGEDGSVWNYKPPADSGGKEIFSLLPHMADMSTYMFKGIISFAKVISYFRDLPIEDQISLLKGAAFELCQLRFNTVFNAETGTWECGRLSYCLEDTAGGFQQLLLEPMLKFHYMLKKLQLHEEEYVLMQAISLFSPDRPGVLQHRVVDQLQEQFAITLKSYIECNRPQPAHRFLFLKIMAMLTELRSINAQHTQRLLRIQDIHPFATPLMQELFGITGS
Sequence of Nuclear receptor subfamily 1 group I member 2 (Rattus norvegicus) (Q9R1A7 whole entry, looked up): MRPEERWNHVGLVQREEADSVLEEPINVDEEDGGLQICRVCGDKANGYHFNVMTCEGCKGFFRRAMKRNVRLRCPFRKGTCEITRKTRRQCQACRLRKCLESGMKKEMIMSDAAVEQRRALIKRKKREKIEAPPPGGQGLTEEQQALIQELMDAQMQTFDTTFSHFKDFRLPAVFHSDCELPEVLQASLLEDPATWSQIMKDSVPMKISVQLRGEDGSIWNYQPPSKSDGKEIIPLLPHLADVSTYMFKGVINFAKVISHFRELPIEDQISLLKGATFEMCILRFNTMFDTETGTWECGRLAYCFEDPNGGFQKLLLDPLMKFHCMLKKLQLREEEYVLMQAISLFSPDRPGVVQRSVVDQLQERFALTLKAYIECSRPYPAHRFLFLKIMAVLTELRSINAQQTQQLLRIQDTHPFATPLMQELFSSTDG

`CCCCOC(=O)CCCCCCCC(=O)OCCCC`: the Potency result in assay [1], in assay [2], in [3], in assay [4], in [5] and in [6] was “inactive” in each case. Moreover, the Potency result in assay [7], in assay [9] and in [10] was “inactive” in each case. Also, the Potency in [8] is 44.8 µM (active).

With `O=C(O)c1nc(Cl)c(Cl)c(Cl)c1Cl`, the Potency entry in [1], in [2], in assay [3], in [4], in [5] and in assay [6] was “inactive” each time. Further, the Potency entry in assay [9] and in assay [10] was “inactive” throughout. Besides, the Potency in [7] is 28.3 µM (active); in assay [8], 39.9 µM (active).

Regarding `CC(CC=O)c1ccccc1` (configuration not stated), the Potency result in assay [1], in assay [2], in assay [3], in [4], in [5] and in assay [7] was “inactive” each time. In addition, in assay [9], the Potency entry was “inactive”. Also, the Potency is 61.1 µM (active) in assay [6], 15.9 µM (active) in assay [11], 31.7 µM (active) in assay [8] and 20 µM (active) in assay [10].

With `Nc1cccc([N+](=O)[O-])c1`, the Potency result in assay [1], in assay [2], in [3], in assay [4], in [5] and in assay [6] was “inactive” each time. Also, the Potency entry in [7] and in assay [10] was “inactive” in each case. Also, the Potency in assay [11] is 69.5 µM (active); in assay [12], 39.1 µM (active).

`O=C(OCCCCCCOC(=O)c1ccccc1)c1ccccc1`: the Potency entry in assay [1], in assay [2], in assay [3], in assay [4], in assay [5] and in [6] was “inactive” each time. The Potency entry in assay [7], in assay [9] and in assay [10] was “inactive” throughout. Also, the Potency in assay [8] is 7.96 µM (active); in assay [12] it was 3.17 µM (active).

As for `O=[N+]([O-])c1ccc2[nH]ncc2c1`, the Potency entry in assay [1], in assay [2], in [3], in assay [4], in assay [5] and in assay [6] was “inactive” in each case. The Potency entry in [8] and in [10] was “inactive” each time. In assay [12], the Potency is 31.7 µM (active).

For `CC(C)Cc1ccc(C(C)C(=O)OCc2ccccn2)cc1` (configuration not stated), the Potency entry in assay [1], in assay [2], in assay [3], in assay [4], in assay [5] and in assay [6] was “inactive” throughout. Further, the results for the Potency in assay [8] and in assay [12] were 7.76 µM (active) and 32.3 µM (active), respectively.

As to `CC1=CC[C@H](C(C)C)C=C1`, the Potency result in [1], in assay [2], in assay [3], in [4], in assay [5] and in assay [9] was “inactive” each time. The Potency was 27.3 µM (active) in [6], 39.9 µM (active) in assay [11], 39.9 µM (active) in assay [8] and 28.3 µM (active) in [10].

Regarding `OC[C@H]1O[C@@H](OCCc2ccc(O)cc2)[C@H](O)[C@@H](O)[C@@H]1O`, the Potency result in [1], in assay [2], in [3], in assay [4], in [5] and in [6] was “inactive” in each case. Moreover, the Potency entry in assay [11], in [8], in assay [12] and in assay [10] was “inactive” in each case.

As to `CC[N+](C)(CC)CCOC(=O)C(O)(c1ccccc1)C1CCCCC1` (configuration not stated), the Potency entry in assay [1], in assay [2], in assay [3], in assay [4], in [5] and in [6] was “inactive” each time. In addition, the Potency result in assay [8], in [12] and in assay [9] was “inactive” throughout. Also, the Potency in [7] was 0.776 µM (active).

Take `CCCCC(CC)COC(=O)COc1ccc(Cl)cc1Cl` (configuration not stated): the Potency result in assay [1], in [2], in assay [3], in assay [4], in assay [5] and in [6] was “inactive” in each case. The Potency entry in assay [9] is “inactive”. Moreover, the Potency in assay [11] was 20.3 µM (active); in assay [8], 32.2 µM (active); in [12], 25.6 µM (active); in assay [10], 32.2 µM (active).

On to `CCC(CC)Nc1ccc(C)c(C)c1`, for which the Potency entry in assay [1], in assay [2], in assay [3], in assay [4], in assay [5] and in assay [6] was “inactive” in each case. Moreover, the Potency entry in assay [7], in [9] and in assay [10] was “inactive” throughout. Besides, the Potency is 7.1 µM (active) in assay [11] and 5.64 µM (active) in assay [12].

As to `O=C(O)c1ccccc1Cl`, the Potency result in [1], in assay [2], in assay [3], in assay [4], in [5] and in [6] was “inactive” in each case. The Potency result in assay [11], in assay [12], in [9] and in assay [10] was “inactive” throughout.

`O=C(O)CNCC(=O)O`: the activity change, negative = cytotoxicity was 4.27% [at 8.39 µM] in [1], 0.398% [at 8.39 µM] in [3] and 1.14% [at 8.39 µM] in assay [5]. For the same molecule, in [2], the caspase activation is 2.93% [at 8.39 µM]. The caspase-3/7 activation in assay [4] is 0.331% [at 8.39 µM]. The activity change, negative = inhibition is -0.567% [at 10.5 µM] in assay [7]; -0.595% [at 10.5 µM] in [8]; -1.26% [at 10.5 µM] in assay [12]; 4.26% [at 6.97 µM] in [9]; 0.283% [at 10.5 µM] in assay [10].

As for `C[C@@H](c1ncncc1F)C(O)(Cn1cncn1)c1ccc(F)cc1F` (some centres not stated), the Potency result in [1], in assay [2], in assay [3], in assay [4], in [5] and in [7] was “inactive” in each case.

On to `CCCCCCc1ccc(-c2ccc(C#N)cc2)cc1`, for which the Potency result in assay [1], in [2], in [3], in [4], in [5] and in [10] was “inactive” throughout. Also, the Potency in assay [7] is 39.2 µM (active); in assay [11], 44 µM (active); in assay [12], 31.2 µM (active).

As to `CCOc1ccc(O)cc1`, the Potency result in [1], in [2], in assay [3], in [4], in [5] and in [7] was “inactive” throughout. Also, the Potency result in [9] and in assay [10] was “inactive” in each case.

In the case of `C=C(C)C(=O)OCCO`, the Potency result in [1], in assay [2], in assay [3], in assay [4], in assay [5] and in assay [8] was “inactive” throughout. The Potency result in assay [12], in assay [9] and in assay [10] was “inactive” throughout.

As to `CC1=CCCC(C)(C)C12CCC(C)O2` (configuration not stated), the Potency result in assay [1], in [2], in [3], in [4], in [5] and in assay [11] was “inactive” throughout. The Potency entry in [9] is “inactive”. Moreover, the Potency in assay [8] and in assay [10] was 79.6 µM (active) each time.

For `O=C1c2ccccc2S(=O)(=O)N1CCCCN1CCN(c2ncccn2)CC1`, the Potency entry in [1], in assay [2], in assay [3], in assay [4], in assay [5] and in assay [11] was “inactive” throughout. Further, the Potency entry in [12] and in [10] was “inactive” throughout. Also, the max activation in assay [13] is 0.873%. Besides, the Potency in assay [7] is 1.38 µM (active); in assay [8], 15.5 µM (active).

Regarding `CCOc1ccc(N=Nc2ccc(/C=C/c3ccc(N=Nc4ccc(OCC)cc4)cc3S(=O)(=O)O)c(S(=O)(=O)O)c2)cc1`, the Potency in assay [1] was 47.8 µM (active); in assay [3], 38 µM (active); in [5], 42.6 µM (active); in assay [12], 27.8 µM (active). Further, the Potency entry in assay [2], in assay [4], in assay [7], in assay [8], in assay [9] and in assay [10] was “inactive” in each case.

As for `CCCCCCCCCCCC(=O)OC[C@@H](O)[C@H]1OC[C@H](OCCO)[C@H]1OCCO`, the Potency result in [1], in assay [2], in assay [3], in [4], in assay [5] and in assay [11] was “inactive” each time. Moreover, the Potency result in [12] and in assay [9] was “inactive” in each case. Moreover, the Potency in assay [10] was 17.4 µM (active).
